Laboratory results taken from PubChem BioAssay.
“And” between values parts separate entries of the source, which are not always exact repeats. Equal values may be shown once. Records with an inconclusive call do not appear. The source made the active and inactive calls. Unless noted, no rule for the calls is given here.

How the values were obtained:
[1] = modulation of C. elegans fzo-1 (AID 1259413);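 also: fzo-1 mutant C. elegans worms in liquid wells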; conditions: C. elegans fzo-1 modulator screen, mean read-out; stronger effect = higher value
[2] = system: Aerobactin synthetase IucA (Klebsiella pneumoniae); test: inhibition of K. pneumoniae IucA enzyme – biochemical, Tocris library, absorbance (AID 1345561); conditions: purified IucA enzyme assay, absorbance (OD) read-out; stronger effect = lower value;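 tested at 8 µM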;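 also: 100% = enzyme without compound and 0% = no enzyme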
[3] = EMT-state selective cytotoxicity in co-culture – imaging, PC-3E GFP, TEM4-18 mCherry, primary screen (AID 1345086;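 active = compounds killing one labelled cell type while sparing the other, by normalised counts and ratio limits, not self-fluorescent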;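 as to all read-outs here: cells exposed to compound for 72 h before imaging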;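 as to red/green cell ratio (normalised): normalised mesenchymal count divided by normalised epithelial count so high means epithelial killing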); conditions: PC-3E GFP / TEM4-18 mCherry co-culture, imaging cell counts, at 1 µM; for red/green cell ratio (normalised): actives lie on both sides, counts scaled to control wells, 1 = unselective
[4] = viability loss in pontine glioma line – cell-based, SU-DIPG-XIII, MIPE4.0, CellTiter-Glo, qHTS, dose response (AID 1347061; cut-off not given, nearly all actives have AC50 up to about 37 µM;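 also: cells exposed to compound for 48 hours before readout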); conditions: CellTiter-Glo ATP luminescence
[5] = viability loss in pontine glioma line – cell-based, JHH-DIPG-1, MIPE4.0, CellTiter-Glo, qHTS, dose response (AID 1347062; cut-off not given, nearly all actives have AC50 up to about 27 µM;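 as to AC50: cells exposed to compound for two days before readout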); conditions: JHH-DIPG-1 viability, CellTiter-Glo ATP luminescence
[6] = viability loss in pontine glioma line – cell-based, SU-DIPG-IV, MIPE4.0, CellTiter-Glo, qHTS, dose response (AID 1347063; cut-off not given, nearly all actives have AC50 up to about 30 µM;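 also: compound exposure lasted 48 hours before the viability readout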); conditions: CellTiter-Glo ATP luminescence
[7] = viability loss in pontine glioma line – cell-based, SU-DIPG-XVII, MIPE5.0, CellTiter-Glo, qHTS, dose response (AID 1347060; cut-off not given, nearly all actives have AC50 up to about 26 µM;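 as to AC50: cells exposed to compound for 48 hours before viability readout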); conditions: CellTiter-Glo ATP luminescence
[8] = viability loss in pontine glioma line – cell-based, SU-DIPG-XIII, MIPE5.0, CellTiter-Glo, qHTS, dose response (AID 1347064; cut-off not given, nearly all actives have AC50 up to about 23 µM;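 as to AC50: cells exposed to compound for 48 hours before the viability read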); conditions: CellTiter-Glo ATP luminescence
[9] = measured here: epithelial PC-3E GFP cell survival
[10] = measured here: mesenchymal TEM4-18 mCherry cell survival

In the case of `CC(Cc1ccccc1)(NC(=O)CN)c1ccccc1` (stereo not drawn), the mean signal [1] is reported as 268 (inactive) and the remaining activity [2] is reported as 116% (inactive).
In the case of `CN1CCN(CCCN2c3ccccc3Sc3ccc(Cl)cc32)CC1`, the mean signal [1] is reported as 253 (inactive), the red/green cell ratio (normalised) [3] is reported as 1.2 (inactive) and the normalised cell number [3, 9] is reported as 0.97. For the same compound, the normalised cell number [3, 10] was 1.16, the AC50 [4] was 10.5 nM (active) and the AC50 [5] was 7430 nM (active). For the same compound, the AC50 [6] was 10500 nM (active).
For `Cc1ncc([N+](=O)[O-])n1CCO`, the mean signal [1] was 239 (inactive), the red/green cell ratio (normalised) [3] was 1.23 (inactive) and the normalised cell number [3, 9] was 0.93. For the same compound, the normalised cell number [3, 10] was 1.13, the outcome [4] was “inactive” and the outcome [5] was “inactive”. The outcome [6] was “inactive”.
In the case of `CCN1CCC[C@H]1CNC(=O)c1cc(S(N)(=O)=O)ccc1OC`, the mean signal [1] is reported as 274 (inactive) and the remaining activity [2] is reported as 123% (inactive).
In the case of `CN(C/C=C/C#CC(C)(C)C)Cc1cccc2ccccc12`, the mean signal [1] is reported as 221 (inactive), the red/green cell ratio (normalised) [3] is reported as 1.03 (inactive) and the normalised cell number [3, 9] is reported as 1.32. For the same compound, the normalised cell number [3, 10] was 1.37, the outcome [4] was “inactive” and the outcome [5] was “inactive”.
For `CN(CCOc1ccc(NS(C)(=O)=O)cc1)CCc1ccc(NS(C)(=O)=O)cc1`, the mean signal [1] was 278 (inactive), the outcome [7] was “inactive” and the outcome [4] was “inactive”. For the same compound, the outcome [5] was “inactive” and the outcome [6] was “inactive”.
For `CC(c1cc2ccccc2s1)N(O)C(N)=O` (stereo not drawn), the mean signal [1] was 255 (inactive), the red/green cell ratio (normalised) [3] was 0.83 (inactive) and the normalised cell number [3, 9] was 1.22. For the same compound, the normalised cell number [3, 10] was 1.01, the outcome [4] was “inactive” and the outcome [5] was “inactive”. The outcome [6] was “inactive”.
With `CC(=O)Oc1ccccc1C(=O)Nc1ncc([N+](=O)[O-])s1` the mean signal [1] was 256 (inactive), the red/green cell ratio (normalised) [3] was 0.75 (inactive) and the normalised cell number [3, 9] was 1.31. For the same compound, the normalised cell number [3, 10] was 0.98, the AC50 [4] was 27000 nM (active) and the AC50 [5] was 38200 nM (active). For the same compound, the AC50 [6] was 34000 nM (active).
For `CC(=O)[C@]1(O)Cc2c(O)c3c(c(O)c2[C@@H](O[C@H]2C[C@H](N)[C@H](O)[C@H](C)O2)C1)C(=O)c1ccccc1C3=O`, the mean signal [1] was 267 (inactive), the AC50 [7] was 372 nM (active) and the AC50 [4] was 3320 nM (active). The AC50 [5] was 526 nM (active), the AC50 [6] was 662 nM (active) and the AC50 [8] was 11800 nM (active).
For `CN(C)CC/C=C1/c2ccccc2COc2ccc(CC(=O)O)cc21`, the mean signal [1] was 251 (inactive), the outcome [7] was “inactive” and the outcome [4] was “inactive”. The outcome [5] was “inactive” and the outcome [8] was “inactive”.
For `Cc1nc2n(c(=O)c1CCN1CCC(c3noc4cc(F)ccc34)CC1)CCCC2`, the mean signal [1] was 241 (inactive), the red/green cell ratio (normalised) [3] was 0.98 (inactive) and the normalised cell number [3, 9] was 1.02. For the same compound, the normalised cell number [3, 10] was 1, the outcome [4] was “inactive” and the outcome [6] was “inactive”.
With `Brc1c(NC2=NCCN2)ccc2nccnc12` the mean signal [1] was 249 (inactive) and the remaining activity [2] was 80.2% (inactive) and 100% (inactive).
For `O=C1N(c2ccccc2)c2ccccc2C1(Cc1ccncc1)Cc1ccncc1`, the mean signal [1] was 247 (inactive), the remaining activity [2] was 110% (inactive) and the outcome [7] was “inactive”. For the same compound, the outcome [4] was “inactive”, the outcome [5] was “inactive” and the outcome [6] was “inactive”. The outcome [8] was “inactive”.
With `CCN1CCC[C@H]1CNC(=O)c1c(O)c(Cl)cc(Cl)c1OC` the mean signal [1] was 227 (inactive) and the remaining activity [2] was 118% (inactive).
In the case of `CN1[C@@H]2CC[C@H]1CC(OC(=O)c1c[nH]c3ccccc13)C2` (stereo partly drawn), the mean signal [1] is reported as 271 (inactive), the remaining activity [2] is reported as 107% (inactive) and the outcome [5] is reported as “inactive”. The outcome [6] was “inactive”.
For `CCN(CC)CC1CCCCN1CC(=O)N1c2ccccc2C(=O)Nc2cccnc21` (stereo not drawn), the mean signal [1] was 227 (inactive) and the remaining activity [2] was 116% (inactive).
For `Nc1nc(F)nc2c1ncn2[C@@H]1O[C@H](CO)[C@@H](O)[C@@H]1O`, the mean signal [1] was 243 (inactive), the remaining activity [2] was 101% (inactive) and the AC50 [7] was 10500 nM (active).
For `COc1cccc2c1C(=O)c1c(O)c3c(c(O)c1C2=O)C[C@@](O)(C(=O)CO)C[C@@H]3O[C@H]1C[C@H](N)[C@H](O)[C@H](C)O1`, the mean signal [1] was 234 (inactive), the remaining activity [2] was 110% (inactive) and the AC50 [7] was 235 nM (active). The AC50 [5] was 332 nM (active), the AC50 [6] was 418 nM (active) and the AC50 [8] was 934 nM (active).
In the case of `O=C1CCc2ccc(OCCCCN3CCN(c4cccc(Cl)c4Cl)CC3)cc2N1`, the mean signal [1] is reported as 231 (inactive), the red/green cell ratio (normalised) [3] is reported as 0.72 (inactive) and the normalised cell number [3, 9] is reported as 1.31. The normalised cell number [3, 10] was 0.94, the outcome [4] was “inactive” and the outcome [5] was “inactive”.
With `NC(=O)OCC(COC(N)=O)c1ccccc1` the mean signal [1] was 234 (inactive), the remaining activity [2] was 104% (inactive) and the outcome [7] was “inactive”. The outcome [4] was “inactive” and the outcome [5] was “inactive”.
In the case of `O=C1CC2(CCCC2)CC(=O)N1CCNCC1COc2ccccc2O1` (stereo not drawn), the mean signal [1] is reported as 200 (inactive) and the remaining activity [2] is reported as 96.6% (inactive).
In the case of `C[C@@H]1CN(CCCn2c3ccccc3c3ccccc32)C[C@H](C)N1`, the mean signal [1] is reported as 203 (inactive) and the remaining activity [2] is reported as 123% (inactive).
In the case of `COc1cc(-c2ccc(=O)[nH]n2)ccc1OC(F)F`, the mean signal [1] is reported as 244 (inactive) and the remaining activity [2] is reported as 112% (inactive).
In the case of `Clc1ccc2nsnc2c1NC1=NCCN1`, the mean signal [1] is reported as 249 (inactive), the remaining activity [2] is reported as 113% (inactive) and the outcome [7] is reported as “inactive”. The outcome [4] was “inactive” and the outcome [8] was “inactive”.
For `CNCCCCOc1ccccc1Cc1ccccc1`, the mean signal [1] was 234 (inactive) and the remaining activity [2] was 120% (inactive).
With `CC(C)c1nc(CN(C)C(=O)N[C@H](C(=O)N[C@@H](Cc2ccccc2)C[C@H](O)[C@H](Cc2ccccc2)NC(=O)OCc2cncs2)C(C)C)cs1` the mean signal [1] was 246 (inactive), the red/green cell ratio (normalised) [3] was 1.06 (inactive) and the normalised cell number [3, 9] was 1.14. The normalised cell number [3, 10] was 1.21, the outcome [4] was “inactive” and the outcome [5] was “inactive”.
For `COc1cc2nc(N3CCN(C(=O)C4COc5ccccc5O4)CC3)nc(N)c2cc1OC` (stereo not drawn), the mean signal [1] was 219 (inactive), the red/green cell ratio (normalised) [3] was 0.65 (inactive) and the normalised cell number [3, 9] was 1.28. The normalised cell number [3, 10] was 0.83 and the outcome [4] was “inactive”.
For `NC1CCN(c2cccc(Cl)n2)CC1`, the mean signal [1] was 216 (inactive) and the remaining activity [2] was 113% (inactive).
